According to PubChem BioAssay AID624167 (Sanford-Burnham Center for Chemical Genomics, 2012):

Experiment: inhibition of PEG-3 promoter-driven reporter – cell-based, HeLa, luciferase, CREF/GAPDH counter-screen panel, dose response (AID 624167)
Settings: CREF/GAPDH counter-screens; run 1, dose range 1, at 100 µM (top of the series)

SMILES	inhibition [%]
CS(=O)(=O)c1ccc(-c2cn3cc(C(=O)O)ccc3n2)cc1	67.7
CN(C)CC1CCC/C(=C\c2ccc(OC(=O)c3ccc(Cl)cc3)cc2)C1=O (stereo not drawn)	76
O=C(N/N=C/c1ccc(Cl)c([N+](=O)[O-])c1)c1cc(-c2ccc3c4c(cccc24)CC3)n[nH]1	75.4
OCCCNc1nccc(-c2cc(Nc3cccc(Cl)c3)ncn2)n1	34.2
O=C(N/N=C/c1c(O)ccc2ccccc12)c1ccc(CO)nc1	-8.84
COc1ccc(Nc2ncnc3ccc(Br)cc23)c(OC)c1	90.8
Cc1nc(C)c(C(=O)N/N=C/c2cc(Br)ccc2O)s1	-7.82
Cc1ccc(/C=C2\SC(=S)N(CCCC(=O)NNC(=O)c3ccccc3O)C2=O)cc1	76.4
COc1ccc(NC(=O)c2cc(-c3ccccn3)nc3ccccc23)cc1S(=O)(=O)N(C)C	48.4
CS(=O)(=O)Nc1cccc(NC(=O)C2Cc3c(-c4ccccc4)ccnc3O2)c1 (stereo not drawn)	0.156
O=C(O)c1ccc(N/N=C/c2ccc(OC(=O)c3cccc(Cl)c3)cc2)cc1	96.4
CCCCC(=O)NC(c1ccccc1OC)c1ccc2cccnc2c1O (stereo not drawn)	37.8
Clc1ccccc1/C=C/c1nc(-c2ccccn2)no1	97.4
CCCCC(=O)NC(c1ccccc1)c1ccc2cccnc2c1O (stereo not drawn)	47.5
O=C(CNc1ccccc1)N/N=C/c1c(O)ccc2ccccc12	57
COc1cc(CNCCCN2CCOCC2)cc(Br)c1OCc1ccc(Cl)cc1	99.6
COc1cccc(/C=N/NC(=O)c2c(C)nc3ccc(Cl)cn23)c1O	-55.4

SMILES	inhibition [%]
CN(O)C(=S)c1ccccc1	3.97
CN1C/C(=C/c2ccccc2[N+](=O)[O-])C(=O)/C(=C\c2ccccc2[N+](=O)[O-])C1	50.1
O=C(c1ccco1)N1CCN(C(c2ccccc2Cl)c2nnnn2Cc2cccs2)CC1 (stereo not drawn)	69.4
O=C1C=CC(=O)N1c1ccc(-c2nc3ccccc3o2)cc1	100
CCCC(=O)NC(c1ccc(C)cc1)c1ccc2cccnc2c1O (stereo not drawn)	43.4
O=C(CNC(=O)C(c1ccccc1)c1ccccc1)N/N=C/c1ccc(O)cc1O	30.2
CC(=O)c1cccc(-c2ccnc3c2CC(C(=O)Nc2cccc(NS(C)(=O)=O)c2)O3)c1 (stereo not drawn)	51.4
O=C(CCl)N1c2ccccc2Sc2ccc3ccccc3c21	100
CC(=O)c1ccc(-c2cnc3c(NC=O)cc(-c4ccccc4Oc4ccccc4)cn23)cc1	39.3
CCCC(=O)NC(c1ccccc1)c1ccc2cccnc2c1O (stereo not drawn)	26.9
COC(=O)C1C=CC(OC2OC(COC(C)=O)C(OC(C)=O)C(OC(C)=O)C2OC(C)=O)n2c(=O)n(-c3ccccc3)c(=O)n21 (stereo not drawn)	94.9
O=C(CCn1cnc(-c2ccccc2)c1-c1ccccc1)N/N=C/c1ccccc1O	67.6
CCC(C)Cn1c(O)cc2nn(-c3nc4ccccc4s3)c(=O)c-2c1C (stereo not drawn)	99.6
CC(/C=C/c1ccccc1)=N/NC(=O)c1cc([N+](=O)[O-])cc([N+](=O)[O-])c1	5.41
CCOc1cccc(/C=N/NC(=S)Nc2cc(S(=O)(=O)N3CCOCC3)ccc2N2CCOCC2)c1O	-13.9
CC1CC(C)C(=O)C(C(CC2CC(=O)NC(=O)C2)OC(=O)CC(=O)c2ccccc2)C1 (stereo not drawn)	88.4
